Experimental data taken from ChEMBL document CHEMBL2218924, “A broad activity screen in support of a chemogenomic map for kinase signalling research and drug discovery” (Biochem J, 2013).

Assays:
[1] = target: Tyrosine-protein kinase SYK (Homo sapiens) (UniProt P43405); conditions: at 10 µM
[2] = target: T1, Mitogen-activated protein kinase kinase kinase 7 (Homo sapiens) (UniProt O43318); conditions: at 1 µM
T1 sequence (whole entry): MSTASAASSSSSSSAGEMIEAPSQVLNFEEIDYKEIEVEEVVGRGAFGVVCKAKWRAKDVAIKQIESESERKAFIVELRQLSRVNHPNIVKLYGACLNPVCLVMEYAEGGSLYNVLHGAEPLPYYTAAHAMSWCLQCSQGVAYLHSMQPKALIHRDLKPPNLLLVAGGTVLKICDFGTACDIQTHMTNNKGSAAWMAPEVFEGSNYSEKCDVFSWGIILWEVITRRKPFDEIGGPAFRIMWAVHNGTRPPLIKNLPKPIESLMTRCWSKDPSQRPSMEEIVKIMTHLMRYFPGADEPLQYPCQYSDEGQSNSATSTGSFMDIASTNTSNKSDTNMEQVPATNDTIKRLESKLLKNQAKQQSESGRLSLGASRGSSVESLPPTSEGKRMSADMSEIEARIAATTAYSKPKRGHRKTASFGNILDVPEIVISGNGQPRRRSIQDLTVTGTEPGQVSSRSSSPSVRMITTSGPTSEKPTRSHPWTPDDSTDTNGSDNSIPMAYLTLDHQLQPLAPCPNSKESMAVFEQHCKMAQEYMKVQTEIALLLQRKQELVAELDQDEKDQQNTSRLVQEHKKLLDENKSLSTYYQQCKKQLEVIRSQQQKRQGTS

[3] = target: T1, Mitogen-activated protein kinase kinase kinase 7 (Homo sapiens); conditions: at 10 µM
[4] = target: T2, Serine/threonine-protein kinase TAO1 (Homo sapiens) (UniProt Q7L7X3); conditions: at 10 µM
T2 sequence (whole entry): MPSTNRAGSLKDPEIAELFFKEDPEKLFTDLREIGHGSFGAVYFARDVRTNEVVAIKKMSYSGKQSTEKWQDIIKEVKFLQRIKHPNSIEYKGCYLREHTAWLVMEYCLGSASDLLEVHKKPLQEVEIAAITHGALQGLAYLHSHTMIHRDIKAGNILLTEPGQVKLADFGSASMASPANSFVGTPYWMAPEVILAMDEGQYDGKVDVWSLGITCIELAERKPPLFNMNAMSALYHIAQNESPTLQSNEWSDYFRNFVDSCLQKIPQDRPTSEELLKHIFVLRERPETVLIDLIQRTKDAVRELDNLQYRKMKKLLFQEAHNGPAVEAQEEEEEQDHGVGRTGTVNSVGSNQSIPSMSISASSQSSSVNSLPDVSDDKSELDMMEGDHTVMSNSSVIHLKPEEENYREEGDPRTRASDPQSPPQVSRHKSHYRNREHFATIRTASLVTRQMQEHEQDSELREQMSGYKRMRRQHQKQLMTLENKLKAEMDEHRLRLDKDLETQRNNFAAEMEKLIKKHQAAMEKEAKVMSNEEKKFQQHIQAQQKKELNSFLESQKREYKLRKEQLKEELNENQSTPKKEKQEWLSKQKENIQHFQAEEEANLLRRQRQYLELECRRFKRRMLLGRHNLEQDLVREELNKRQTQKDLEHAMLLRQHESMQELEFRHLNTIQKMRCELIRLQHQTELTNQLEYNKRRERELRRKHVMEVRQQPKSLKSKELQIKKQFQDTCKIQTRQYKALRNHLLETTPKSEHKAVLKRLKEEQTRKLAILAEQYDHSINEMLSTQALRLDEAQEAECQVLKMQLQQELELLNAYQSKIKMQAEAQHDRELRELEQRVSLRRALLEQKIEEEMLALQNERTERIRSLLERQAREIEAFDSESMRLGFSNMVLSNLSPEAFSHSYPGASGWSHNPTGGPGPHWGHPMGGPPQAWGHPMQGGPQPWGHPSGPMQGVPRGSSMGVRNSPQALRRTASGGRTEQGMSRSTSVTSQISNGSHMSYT

[5] = target: T3, Serine/threonine-protein kinase TAO3 (Homo sapiens) (UniProt Q9H2K8); conditions: at 10 µM
T3 sequence (whole entry): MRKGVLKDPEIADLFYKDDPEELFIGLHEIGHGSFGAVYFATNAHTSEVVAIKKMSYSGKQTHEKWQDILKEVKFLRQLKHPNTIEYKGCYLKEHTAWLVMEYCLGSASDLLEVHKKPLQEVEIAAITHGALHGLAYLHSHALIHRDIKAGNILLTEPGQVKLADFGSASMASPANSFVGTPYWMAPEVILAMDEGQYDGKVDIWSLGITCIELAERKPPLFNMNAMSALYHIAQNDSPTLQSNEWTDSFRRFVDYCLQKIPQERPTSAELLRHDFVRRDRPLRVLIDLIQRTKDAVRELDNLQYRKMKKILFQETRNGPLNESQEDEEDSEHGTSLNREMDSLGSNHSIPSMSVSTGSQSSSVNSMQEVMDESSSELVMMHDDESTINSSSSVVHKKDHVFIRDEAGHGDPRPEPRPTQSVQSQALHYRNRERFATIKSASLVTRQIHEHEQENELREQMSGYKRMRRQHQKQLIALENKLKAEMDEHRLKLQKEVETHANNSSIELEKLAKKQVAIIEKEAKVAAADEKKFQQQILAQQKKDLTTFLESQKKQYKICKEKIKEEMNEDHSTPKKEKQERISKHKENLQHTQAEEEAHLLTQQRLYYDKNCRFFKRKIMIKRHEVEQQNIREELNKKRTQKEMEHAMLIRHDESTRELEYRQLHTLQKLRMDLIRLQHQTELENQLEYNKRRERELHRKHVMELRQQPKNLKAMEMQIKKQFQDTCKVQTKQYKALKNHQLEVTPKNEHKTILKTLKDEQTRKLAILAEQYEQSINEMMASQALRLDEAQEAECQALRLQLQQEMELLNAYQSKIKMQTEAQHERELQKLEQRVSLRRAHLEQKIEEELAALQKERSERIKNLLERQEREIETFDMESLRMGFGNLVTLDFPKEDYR

[6] = target: T4, Serine/threonine-protein kinase TBK1 (Homo sapiens) (UniProt Q9UHD2); conditions: at 1 µM
T4 sequence (whole entry): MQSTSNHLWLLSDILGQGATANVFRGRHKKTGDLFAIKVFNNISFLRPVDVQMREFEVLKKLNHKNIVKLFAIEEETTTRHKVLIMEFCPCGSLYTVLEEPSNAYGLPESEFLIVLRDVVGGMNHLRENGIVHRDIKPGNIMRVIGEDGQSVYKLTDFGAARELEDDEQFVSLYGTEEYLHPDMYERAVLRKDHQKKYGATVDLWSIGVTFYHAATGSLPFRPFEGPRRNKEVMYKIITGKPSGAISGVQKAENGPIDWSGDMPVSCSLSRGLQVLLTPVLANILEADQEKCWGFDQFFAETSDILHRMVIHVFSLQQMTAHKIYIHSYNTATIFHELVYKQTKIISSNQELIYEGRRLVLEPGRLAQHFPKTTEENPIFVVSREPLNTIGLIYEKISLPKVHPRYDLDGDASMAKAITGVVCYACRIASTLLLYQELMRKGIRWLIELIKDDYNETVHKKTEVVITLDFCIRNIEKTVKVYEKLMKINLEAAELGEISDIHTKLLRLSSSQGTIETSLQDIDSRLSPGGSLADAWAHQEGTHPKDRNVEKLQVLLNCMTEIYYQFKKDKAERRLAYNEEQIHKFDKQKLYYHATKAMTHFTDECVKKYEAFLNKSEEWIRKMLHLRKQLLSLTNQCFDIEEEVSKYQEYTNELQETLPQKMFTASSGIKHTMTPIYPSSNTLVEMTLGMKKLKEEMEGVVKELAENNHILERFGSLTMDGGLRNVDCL

[7] = target: T4, Serine/threonine-protein kinase TBK1 (Homo sapiens); conditions: at 10 µM
[8] = target: T5, TGF-beta receptor type-1 (Homo sapiens) (UniProt P36897); conditions: at 1 µM
T5 sequence (whole entry): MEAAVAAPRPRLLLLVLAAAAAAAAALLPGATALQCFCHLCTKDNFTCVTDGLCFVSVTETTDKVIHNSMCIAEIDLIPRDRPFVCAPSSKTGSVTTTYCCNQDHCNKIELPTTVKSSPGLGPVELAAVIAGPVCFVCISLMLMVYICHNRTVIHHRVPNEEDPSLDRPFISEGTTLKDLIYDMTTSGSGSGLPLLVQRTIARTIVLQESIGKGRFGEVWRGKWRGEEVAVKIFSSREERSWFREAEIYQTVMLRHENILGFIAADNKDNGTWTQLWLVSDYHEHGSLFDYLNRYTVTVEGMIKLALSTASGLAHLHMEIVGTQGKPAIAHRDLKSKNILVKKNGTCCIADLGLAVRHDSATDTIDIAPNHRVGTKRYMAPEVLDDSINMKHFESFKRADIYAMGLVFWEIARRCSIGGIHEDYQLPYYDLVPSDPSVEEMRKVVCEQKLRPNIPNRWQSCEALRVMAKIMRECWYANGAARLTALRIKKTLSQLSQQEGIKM

[9] = target: T5, TGF-beta receptor type-1 (Homo sapiens); conditions: at 10 µM
[10] = target: Insulin-like growth factor 1 receptor (Homo sapiens) (UniProt P08069); conditions: at 10 µM
Insulin-like growth factor 1 receptor (Homo sapiens), sequence (P08069 31-736 limits assumed): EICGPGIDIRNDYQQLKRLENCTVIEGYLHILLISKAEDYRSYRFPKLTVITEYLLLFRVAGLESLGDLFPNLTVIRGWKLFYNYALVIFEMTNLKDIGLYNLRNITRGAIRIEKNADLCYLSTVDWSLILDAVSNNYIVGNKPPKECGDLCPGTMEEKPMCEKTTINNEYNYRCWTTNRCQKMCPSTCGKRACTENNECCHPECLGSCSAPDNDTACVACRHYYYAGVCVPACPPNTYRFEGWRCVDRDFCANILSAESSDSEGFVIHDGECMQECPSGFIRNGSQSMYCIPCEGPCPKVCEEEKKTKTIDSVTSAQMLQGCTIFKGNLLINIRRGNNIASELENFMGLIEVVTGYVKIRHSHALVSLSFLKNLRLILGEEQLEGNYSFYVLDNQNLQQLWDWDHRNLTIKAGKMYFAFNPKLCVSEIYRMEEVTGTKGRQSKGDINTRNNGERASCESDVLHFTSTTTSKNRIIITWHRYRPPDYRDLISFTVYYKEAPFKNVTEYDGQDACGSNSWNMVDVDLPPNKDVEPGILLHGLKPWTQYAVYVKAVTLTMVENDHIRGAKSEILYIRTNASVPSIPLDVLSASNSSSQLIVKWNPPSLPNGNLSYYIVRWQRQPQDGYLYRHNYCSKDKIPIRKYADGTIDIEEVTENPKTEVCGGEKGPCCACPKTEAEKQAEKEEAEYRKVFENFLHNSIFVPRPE
Insulin-like growth factor 1 receptor (Homo sapiens), sequence (P08069 741-1367 limits assumed): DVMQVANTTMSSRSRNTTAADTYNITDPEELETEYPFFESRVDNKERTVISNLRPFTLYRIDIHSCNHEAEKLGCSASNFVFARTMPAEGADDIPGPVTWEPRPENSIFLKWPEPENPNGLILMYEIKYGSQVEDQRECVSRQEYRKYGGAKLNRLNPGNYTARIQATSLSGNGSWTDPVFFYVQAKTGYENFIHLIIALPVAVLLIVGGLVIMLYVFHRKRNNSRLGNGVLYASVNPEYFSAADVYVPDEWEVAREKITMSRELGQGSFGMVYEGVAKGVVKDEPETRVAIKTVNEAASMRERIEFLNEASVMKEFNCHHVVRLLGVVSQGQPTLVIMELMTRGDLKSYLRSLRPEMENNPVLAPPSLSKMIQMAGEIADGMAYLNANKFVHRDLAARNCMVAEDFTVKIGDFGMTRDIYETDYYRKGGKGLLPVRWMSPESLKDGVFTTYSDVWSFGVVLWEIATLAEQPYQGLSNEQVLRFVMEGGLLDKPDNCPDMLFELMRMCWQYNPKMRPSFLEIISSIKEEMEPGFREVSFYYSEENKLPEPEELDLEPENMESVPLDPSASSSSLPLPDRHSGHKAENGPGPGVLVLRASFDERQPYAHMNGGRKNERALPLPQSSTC

SMILES | residual activity [1] | residual activity [2] | residual activity [3] | residual activity [4] | residual activity [5] | residual activity [6] | residual activity [7] | residual activity [8] | residual activity [9] | residual activity [10]
O=C(c1ccccc1)c1ccc(N2CCOCC2)cc1O | 93% | 100% | 95% | 91% | 92% | 91% | 77% | 95% | 99% | 93%
O=c1cc(N2CCOCC2)oc2c(-c3ccccc3)cccc12 | – | – | – | – | – | 68% | 55% | – | – | –
